# Laboratory results from PubChem BioAssay (NCI).
# About 83,000 compounds went through this panel and 20% of them were active in at least one assay; those are over-represented in the sample as a whole.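 Method: cells in 96-well plates; compound added at one concentration; 48 h incubation; percent growth measured; values under 10 scored active.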 A number with no mark means an inactive call. Activity calls are given as the source filed them.
# Test system: HCT-116 colon
# Experiment: NCI-60 one-dose screen, 48 h (100 = growth as untreated, 0 = no growth, -100 = all killed)
# Conditions: 10 µM unless noted
row,SMILES,growth
1,COc1ccc2[nH]c3nc4cnccc4cc3c2c1,97.9%
2,O=C(Nc1ccccc1)NS(=O)(=O)c1c[nH]c(=S)[nH]c1=O,93.8%
3,NCCCn1c2c(c3cc(-c4ccn[nH]4)ccc3c1=O)C(=O)c1ccccc1-2,19.1%
4,COc1cc(-c2csc(NC(=O)Nc3ccc(C(F)(F)F)cc3)n2)cc(OC)c1OC,5.03% (active)
5,COc1ccc2c(c1)C1(C(=O)N2)C(C#N)=C(c2ccccc2)Nc2c1c(-c1ccccc1)nn2-c1ccccc1 (configuration not stated),4.04% (active)
6,Cc1ccc(C(=O)/C(=C/c2ccc([N+](=O)[O-])cc2)S(=O)Cc2ccccc2)cc1 (configuration not stated),-59.2% (active)
7,OCCNc1nc(NCCO)nc(Nc2ccc(C3=NN(c4cc(Cl)cc(Cl)c4)C(c4ccc(C(F)(F)F)cc4)C3)cc2)n1 (configuration not stated),32.7%
8,Cc1cnc(-c2ccc(-c3ccc(NC(=O)Nc4c(F)cc(F)cc4F)cc3F)c3c2C(=O)NC3)[nH]1,14.2%
9,O=C(Nc1cccc(-c2cccc(F)c2)c1)C1CCN(Cc2cccc3cccnc23)CC1,33.8%
10,CC(=O)ON1CCCC(P(=O)(OCOC(=O)C(C)(C)C)OCOC(=O)C(C)(C)C)C1=O (configuration not stated),0.623% (active)
11,Cc1cnc(SCc2ccc(Cl)cc2Cl)nc1Nc1ccc(Cl)c(Cl)c1,77.3%
12,O=C(O)c1cn(C2CC2)c2cc(N3CCN(Cc4nnc(Nc5ccccc5)o4)CC3)c(F)cc2c1=O,91.6%
13,C#Cc1cccc(Nc2ncnc3ccc(NC(=O)c4ccccc4)cc23)c1,76%
14,CCOC(=O)c1c(C)nc2c(c1N)/C(=C/c1ccc[nH]1)C(=O)N2Cc1ccc(C(F)(F)F)cc1,28.4%
15,O=CN1N=C(c2ccc(F)cc2)CC1c1cccc(Nc2ccnc3cc(C(F)(F)F)ccc23)c1 (configuration not stated),41.8%
16,Cc1cccc(C)c1NC(=O)CN(CC(C)C)CC(O)COc1ccccc1 (configuration not stated),86.8%
17,COc1ccccc1N1CCN(CCCOc2ccc(C(=O)/C=C3/C(=O)Nc4ccccc43)cc2)CC1,34.4%
18,COc1cc(/C=C/C(=O)/C=C/c2cc3ccc(Cl)cc3n(Cc3ccccc3)c2=O)ccc1O,-82.6% (active)
19,Cc1cc(C)n(-c2nc(-c3cccs3)c(C#N)c(=O)[nH]2)n1,85.1%

row,SMILES,growth
1,CN(C)C1=NCCN1,98.7%
2,N#CCNc1ccc(C(=O)O)cc1,103%
3,COc1ccc2c(c1)/C(=C1\S/C(=N/c3nnc(C)s3)NC1=O)C(=O)N2Cc1ccc(Cl)cc1,31.7%
4,O=C(O)CCNC1CCCCC1,92.6%
5,N#CC1(C#N)C2=C(CCCC2)NC(c2c(F)cccc2Cl)C1(C#N)C#N (configuration not stated),52.7%
6,CCOC(=O)/C(=C/c1c(-c2ccccc2)[nH]c2ccccc12)C(=O)c1ccc(Cl)cc1,14%
7,S=C(Nc1ccccc1)c1ccccn1,92.5%
8,CC(=O)c1ccc(NC(=O)CSc2nnc(-c3cc(-c4ccc(Cl)cc4)nc4ccccc34)o2)cc1,20.8%
9,COC(=O)c1ccc(NC(=O)CSc2nc(-c3ccc(F)cc3)nc3ccccc23)cc1,49.8%
10,O=C1Nc2ccc(Cl)cc2/C1=N/c1nc(-c2ccc(Cl)cc2)cs1,3.16% (active)
11,COc1cc([C@H](C)c2ccc3ccccc3c2)cc(OC)c1OC,6.72% (active)
12,Cc1cc2ccccc2c[n+]1CC(=O)c1ccc(-c2ccccc2)cc1,28.4%
13,C=C(C)[C@@H]1CC[C@]2(C(=O)O)CC[C@]3(C)[C@H](CC[C@@H]4[C@@]5(C)C[C@@H](CC#Cc6ccccc6C)C(=O)C(C)(C)[C@@H]5CC[C@]43C)[C@@H]12,12.5%
14,Nc1c(C(=O)Nc2cccc3ccccc23)sc2nc3c(cc12)COCC3,26.3%
15,COC(=O)[C@]1(C)CCC[C@]2(C)[C@H]3C[C@H]4C(C(C)C)=C[C@]3(CC[C@H]21)[C@@H]1C(=O)N(CCC#N)C(=O)[C@@H]14,70.8%
16,COCCOCCOCc1n(Cc2ccc3ccccc3c2)c2ccccc2[n+]1Cc1ccc2ccccc2c1,20.1%
17,CC(=O)[C@@H]1CC[C@]2(C(=O)O)CC[C@]3(C)[C@H](CC[C@@H]4[C@@]5(C)Cc6c([nH]c7ccccc67)C(C)(C)[C@@H]5CC[C@]43C)[C@@H]12,43.5%
18,N#Cc1c(-c2ccc(F)cc2)c(C#N)c2c(C#N)c(N)nn2c1N,92.5%
